In all, about 81,000 sequences were measured (“one-hybrid fitness for binding parS DNA”: median about -0.17, highest 2% from about 0.51 on). The sample as a whole holds a higher share of the highest values than the screen did.
B1: Caulobacter ParB omega fusion; a variant is named by its letters at X, in order, B8GW30 (parent)
chain: MESVVVGEPGMSEGRRGLGRGLSALLGEVDAAPAQAPGEQLGGSREAPIEILQRNPDQPRRTFREEDLEDLSNSIREKGVLQPILVRPSPDTAGEYQIVAGERAWRAAQRAGLKTVPIMVRELDDLAVLEIGIIENVQRADLNVLEEALSYKVLMEKFERTQENIAQTIGKSXSHVANXMRLLXLPDEVQSYLVSGELTAXHARAIAAAADPVALAKQIIEGGLSVRETEALARKAPNLSAGKSKGGRPPRVKDTDTQALESDLSSVLGLDVSIDHRGSTGTLTITYATLEQLDDLCNRLTRGI

Variants of: B1
Test: one-hybrid fitness for binding parS DNA (scaled: cognate 1, non-cognate 0); higher = stronger binding
Conditions: with parS DNA site
Summary of the method: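 On M9-minus-histidine containing 0.1 mM IPTG and 5 mM 3-AT, E. coli USO cells with a HIS3 reporter, site 19 bp from the promoter, grew 48 hours at 37°C to select Caulobacter ParB libraries randomised at four specificity codons. Plasmids from before and after were Illumina-sequenced, with three replicate libraries pooled and variants under 10 reads left out. Fitness is the log change in variant-to-wild-type read ratio, rescaled against cognate and non-cognate.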

| Variant | one-hybrid fitness for binding parS DNA |
| --- | --- |
| QRLD | ≤ 0.2 |
| GQHW | ≤ 0.2 |
| KKGT | ≤ 0.2 |
| PNTI | ≤ 0.2 |
| NASI | ≤ 0.2 |
| HCLN | ≤ 0.2 |
| TCIV | ≤ 0.2 |
| HMWR | ≤ 0.2 |
| YTVS | ≤ 0.2 |
| RLYK | ≤ 0.2 |
| RLYR | 0.23 |
| RLYC | 1.01 |
| RLRN | 0.432 |
| RLRC | 0.846 |
| RLRQ | ≤ 0.2 |
| WPPM | ≤ 0.2 |
| YLAL | ≤ 0.2 |
| RVYK | ≤ 0.2 |
| RVHT | 0.927 |
| RVRK | ≤ 0.2 |
| RVRT | 0.825 |
| RVYT | 0.93 |
| RVHP | ≤ 0.2 |
| RVRQ | ≤ 0.2 |

| Variant | one-hybrid fitness for binding parS DNA |
| --- | --- |
| RVYF | 0.25 |
| RVHD | ≤ 0.2 |
| RVSK | ≤ 0.2 |
| RVST | 0.92 |
| RVSF | 0.224 |
| GPPY | ≤ 0.2 |
| YVGI | ≤ 0.2 |
| QTHG | ≤ 0.2 |
| FAKY | ≤ 0.2 |
| LKTR | ≤ 0.2 |
| PGLR | ≤ 0.2 |
| RVWR | ≤ 0.2 |
| RVDD | ≤ 0.2 |
| RVWT | 0.886 |
| RVQP | ≤ 0.2 |
| RVQN | 0.417 |
| RVLM | 0.309 |
| RVLQ | ≤ 0.2 |
| RVQT | 0.913 |
| RVDH | ≤ 0.2 |
| RVLT | 0.92 |
| RVDT | 0.741 |
| RVWF | 0.25 |
| PFSC | ≤ 0.2 |

| Variant | one-hybrid fitness for binding parS DNA |
| --- | --- |
| GKMI | ≤ 0.2 |
| LFDL | ≤ 0.2 |
| TQEV | ≤ 0.2 |
| RKRY | 0.422 |
| FSIS | ≤ 0.2 |
| RVGD | ≤ 0.2 |
| RVGT | 0.924 |
| RVNH | ≤ 0.2 |
| RVCM | 0.382 |
| RVCY | 0.462 |
| RVGN | 0.451 |
| RVNT | 0.899 |
| RVCT | 0.926 |
| RVNP | ≤ 0.2 |
| PRGK | ≤ 0.2 |
| VWDG | ≤ 0.2 |
| IEKT | ≤ 0.2 |
| VALY | ≤ 0.2 |
| GQET | ≤ 0.2 |
| SLYK | ≤ 0.2 |
| GKPL | ≤ 0.2 |
| RHET | 0.734 |
| RCET | 0.758 |
| RPET | ≤ 0.2 |

| Variant | one-hybrid fitness for binding parS DNA |
| --- | --- |
| RDET | ≤ 0.2 |
| RAET | 0.68 |
| RAEK | ≤ 0.2 |
| RRET | 0.674 |
| RHEM | 0.214 |
| RHEK | ≤ 0.2 |
| RAEI | ≤ 0.2 |
| EKRG | ≤ 0.2 |
| SQQG | ≤ 0.2 |
| TPYC | ≤ 0.2 |
| VTLR | ≤ 0.2 |
| QKRV | ≤ 0.2 |
| QSKN | ≤ 0.2 |
| QNAM | ≤ 0.2 |
| EGGH | ≤ 0.2 |
| VPIN | ≤ 0.2 |
| DWQR | ≤ 0.2 |
| RFET | 0.655 |
| RMEM | 0.309 |
| RSET | 0.653 |
| REET | ≤ 0.2 |
| RIEK | ≤ 0.2 |
| EFET | ≤ 0.2 |
| PFET | ≤ 0.2 |

| Variant | one-hybrid fitness for binding parS DNA |
| --- | --- |
| RIET | 0.709 |
| RMET | 0.731 |
| RMEF | ≤ 0.2 |
| RIEF | ≤ 0.2 |
| RGET | 0.308 |
| PTPR | ≤ 0.2 |
| QSVP | ≤ 0.2 |
| AQRA | ≤ 0.2 |
| WPTL | ≤ 0.2 |
| GPKW | ≤ 0.2 |
| RTEP | ≤ 0.2 |
| RLET | 0.783 |
| RKET | 0.799 |
| RLEK | ≤ 0.2 |
| RTEN | 0.349 |
| RTET | 0.75 |
| RLEY | 0.458 |
| RKER | ≤ 0.2 |
| RKEY | 0.401 |
| AEWH | ≤ 0.2 |
| ISIL | ≤ 0.2 |
| LPPC | ≤ 0.2 |
| TELP | ≤ 0.2 |
| PLFM | ≤ 0.2 |

| Variant | one-hybrid fitness for binding parS DNA |
| --- | --- |
| HICT | ≤ 0.2 |
| SMNV | ≤ 0.2 |
| SGQL | ≤ 0.2 |
| LYHP | ≤ 0.2 |
| RTQA | 0.627 |
| RDQA | ≤ 0.2 |
| NTQA | ≤ 0.2 |
| DTQA | ≤ 0.2 |
| RHQA | 0.5 |
| RCQA | 0.593 |
| RWQA | 0.404 |
| RSQA | 0.555 |
| RMQA | 0.574 |
| RGQA | 0.364 |
| VRKH | ≤ 0.2 |
| GAVT | ≤ 0.2 |
| RVVL | ≤ 0.2 |
| YEHG | ≤ 0.2 |
| GAFN | ≤ 0.2 |
| CTDH | ≤ 0.2 |
| PIDR | ≤ 0.2 |
| SPPW | ≤ 0.2 |
| IYKI | ≤ 0.2 |
| CLQA | ≤ 0.2 |

| Variant | one-hybrid fitness for binding parS DNA |
| --- | --- |
| NLQA | ≤ 0.2 |
| RLQA | 0.616 |
| KMPV | ≤ 0.2 |
| KSYG | ≤ 0.2 |
| MYPR | ≤ 0.2 |
| AHSN | ≤ 0.2 |
| MNDG | ≤ 0.2 |
| QPYH | ≤ 0.2 |
| TMHS | ≤ 0.2 |
| PTQT | ≤ 0.2 |
| RAVS | 0.986 |
| RAKH | 0.239 |
| RAKP | ≤ 0.2 |
| RAVD | ≤ 0.2 |
| RAKS | 0.874 |
| RAVH | 0.202 |
| TSEV | ≤ 0.2 |
| RRHL | ≤ 0.2 |
| PNHC | ≤ 0.2 |
| NLGV | ≤ 0.2 |
| RAKQ | ≤ 0.2 |
| RAKG | 0.937 |
| RAVG | 0.923 |
| RAVF | ≤ 0.2 |

| Variant | one-hybrid fitness for binding parS DNA |
| --- | --- |
| RAVR | ≤ 0.2 |
| RAKK | ≤ 0.2 |
| QLEL | ≤ 0.2 |
| FTDC | ≤ 0.2 |
| NTWT | ≤ 0.2 |
| RQNP | ≤ 0.2 |
| RQDP | ≤ 0.2 |
| RQNS | 0.921 |
| RQDS | 0.977 |
| RQNH | 0.329 |
| RQDN | 0.431 |
| PMTF | ≤ 0.2 |
| IRPV | ≤ 0.2 |
| RSLM | 0.32 |
| WKDS | ≤ 0.2 |
| RSKC | 0.943 |
| RSKP | ≤ 0.2 |
| RPKC | ≤ 0.2 |
| RSKN | 0.443 |
| RDKC | 0.282 |
| RCKC | 0.816 |
| IDNS | ≤ 0.2 |
| QCDG | ≤ 0.2 |
| PPSE | ≤ 0.2 |

| Variant | one-hybrid fitness for binding parS DNA |
| --- | --- |
| KIGR | ≤ 0.2 |
| ANCC | ≤ 0.2 |
| HRKN | ≤ 0.2 |
| RNVP | ≤ 0.2 |
| RNKN | 0.354 |
| RNVY | ≤ 0.2 |
| RNKS | 0.936 |
| RNVD | ≤ 0.2 |
| RNYY | 0.297 |
| RNKY | 0.543 |
| RNVS | 0.674 |
| RNKH | 0.219 |
| QADL | ≤ 0.2 |
| QIAH | ≤ 0.2 |
| YERV | ≤ 0.2 |
| YMQL | ≤ 0.2 |
| NLRR | ≤ 0.2 |
| QKLQ | ≤ 0.2 |
| RIAH | 0.279 |
| RIFK | 0.283 |
| RIAG | 0.997 |
| RIFG | 0.978 |
| RIFY | 0.462 |
| RIAP | ≤ 0.2 |

| Variant | one-hybrid fitness for binding parS DNA |
| --- | --- |
| YDMG | ≤ 0.2 |
| WYYF | ≤ 0.2 |
| GTPA | ≤ 0.2 |
| PTAE | ≤ 0.2 |
| RYPH | ≤ 0.2 |
| RYIN | 0.269 |
| RYIK | ≤ 0.2 |
| RYIG | 0.793 |
| RYPG | 0.545 |
| RYPN | ≤ 0.2 |
| PRFW | ≤ 0.2 |
| CGQS | ≤ 0.2 |
| HFIF | ≤ 0.2 |
| GKTS | ≤ 0.2 |
| RLNS | 0.932 |
| RLNH | 0.252 |
| RLSS | 0.991 |
| RLRH | 0.223 |
| RLHP | ≤ 0.2 |
| RLRP | ≤ 0.2 |
| RLRS | 0.875 |
| RLHS | 0.96 |
| RLSN | 0.455 |
| RLHH | 0.204 |

| Variant | one-hybrid fitness for binding parS DNA |
| --- | --- |
| RLSD | ≤ 0.2 |
| RLND | ≤ 0.2 |
| QPVT | ≤ 0.2 |
| TWLF | ≤ 0.2 |
| MFNG | ≤ 0.2 |
| MAAA | ≤ 0.2 |
| NWPE | ≤ 0.2 |
| TFVS | ≤ 0.2 |
| VVQN | ≤ 0.2 |
| YPYG | ≤ 0.2 |
| IVTG | ≤ 0.2 |
| LDGI | ≤ 0.2 |
| ACHY | ≤ 0.2 |
| RLGS | 0.981 |
| RLWD | ≤ 0.2 |
| RLWS | 1.03 |
| RLGP | ≤ 0.2 |
| RLWN | 0.443 |
| RLYS | 1.04 |
| RLGD | ≤ 0.2 |
| RLLN | 0.44 |
| RLLH | 0.248 |
| RLLS | 1.05 |
| RLYD | ≤ 0.2 |

| Variant | one-hybrid fitness for binding parS DNA |
| --- | --- |
| RLYN | 0.487 |
| YVWS | ≤ 0.2 |
| YNKG | ≤ 0.2 |
| RRYE | ≤ 0.2 |
| YFLW | ≤ 0.2 |
| GWSG | ≤ 0.2 |
| SAAF | ≤ 0.2 |
| VKNG | ≤ 0.2 |
| AELV | ≤ 0.2 |
| GLPW | ≤ 0.2 |
| PMAN | ≤ 0.2 |
| YMPP | ≤ 0.2 |
| KVPK | ≤ 0.2 |
| RLDH | ≤ 0.2 |
| RLDN | 0.416 |
| RLDS | 1.01 |
| QGEI | ≤ 0.2 |
| TFSF | ≤ 0.2 |
| YFFS | ≤ 0.2 |
| RGCT | 0.51 |
| RGWS | 0.573 |
| RGGN | ≤ 0.2 |
| RGWD | ≤ 0.2 |
| RGCD | ≤ 0.2 |

| Variant | one-hybrid fitness for binding parS DNA |
| --- | --- |
| RGGP | ≤ 0.2 |
| RGWN | ≤ 0.2 |
| RGCQ | ≤ 0.2 |
| RGCS | 0.595 |
| RGCN | ≤ 0.2 |
| RGGS | 0.733 |
| SEDR | ≤ 0.2 |
| YADT | ≤ 0.2 |
| KCCV | ≤ 0.2 |
| VDHL | ≤ 0.2 |
| DLCC | ≤ 0.2 |
| SLAM | ≤ 0.2 |
| NYMG | ≤ 0.2 |
| RGSN | 0.218 |
| RGHT | 0.519 |
| RGSS | 0.849 |
| RGQT | 0.58 |
| RGIN | ≤ 0.2 |
| RGHF | ≤ 0.2 |
| RGIS | 0.524 |
| RGIH | ≤ 0.2 |
| RGSD | ≤ 0.2 |

Source: a collection of fitness landscapes (doi:10.1016/j.celrep.2020.107928)
